Results reported in PubChem BioAssay (Tox21).
Records with an inconclusive call do not appear. The source made the active and inactive calls. Unless noted, calls come from the whole dose curve; as a rule, active = well fitted curve in the direction sought with a large enough effect in the repeat runs; inconclusive = weak or mixed curves; inactive = flat fitted curve, though single readings scatter.

Legend:
[1] = qHTS assay to test for compound auto fluorescence at 535 nm (green) in HEK293 cells (AID 720680); settings: green autofluorescence 485/535 nm; series mostly up to 91.3 µM
[2] = qHTS assay to test for compound auto fluorescence at 460 nm (blue) in HEK293 cell free culture (AID 720681); settings: cell-free medium, autofluorescence 405/460 nm (blue); series mostly up to 91.3 µM
How it was run: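 Test compounds were pinned into cell-free culture medium (DMEM with 10% FBS) and fluorescence was read directly at Ex/Em 405/460 nm. Signals were expressed as fluorescence equivalents of triamterene, with DMSO vehicle as control.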

[3] = qHTS assay to test for compound auto fluorescence at 535 nm (green) in HEK293 cell free culture (AID 720682); settings: cell-free medium, green autofluorescence 485/535 nm; series mostly up to 91.3 µM
How it was run: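 Green-channel intensity (Ex/Em 485/535 nm) was recorded from compound-treated wells containing only DMEM with 10% FBS. Fluorescein provided the equivalency standard.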

[4] = qHTS assay to test for compound auto fluorescence at 590 nm (red) in HEK293 cell free culture (AID 720683); settings: cell-free medium autofluorescence, Ex540/Em590 red; series mostly up to 91.3 µM
How it was run: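 Tox21 10K library compounds were pinned into cell-free DMEM with 10% FBS and fluorescence was read at excitation 540 nm. Activity is expressed as Rose Bengal sodium equivalency.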

[5] = qHTS assay to test for compound auto fluorescence at 590 nm (red) in HepG2 cell free culture (AID 720684); settings: cell-free medium autofluorescence, red 540/590 nm; series mostly up to 91.3 µM
How it was run: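 Red fluorescence (540 nm excitation, 590 nm emission) was measured after compound transfer into cell-free MEM supplemented with 10% FBS. Values are equivalencies against Rose Bengal sodium.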

[6] = qHTS assay to test for compound auto fluorescence at 460 nm (blue) in HepG2 cell free culture (AID 720685); settings: Cell-free culture medium, blue autofluorescence 405/460 nm; series mostly up to 91.3 µM
How it was run: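 Compound (23 nL) or DMSO pinned into cell-free MEM with 10% FBS; blue fluorescence read at 405/460 nm excitation/emission, expressed as auto-fluorescence equivalency to triamterene.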

[7] = qHTS assay to test for compound auto fluorescence at 535 nm (green) in HepG2 cell free culture (AID 720686); settings: Cell-free medium, green autofluorescence 485/535 nm; series mostly up to 91.3 µM
[8] = qHTS assay to test for compound auto fluorescence at 460 nm (blue) in HepG2 cells (AID 720687); settings: autofluorescence 405/460 nm, 1 h; series mostly up to 91.3 µM
How it was run: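 Cells (2,000/well in MEM with 10% FBS) attached overnight at 37 C, then were exposed to compound or DMSO for 1 hr at 37 C, 5% CO2. Fluorescence read at Ex/Em 405/460 nm, expressed as triamterene-equivalent signal.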

[9] = target: Glucocorticoid receptor (Homo sapiens) (UniProt P04150); assay: qHTS assay to identify small molecule antagonists of the glucocorticoid receptor (GR) signaling pathway (AID 720692; active = well fitted inhibition curve with a large enough effect in the signal ratio in the repeat runs, not every such curve was filed as active; the % refers to the signal ratio); settings: GR-bla HeLa, beta-lactamase FRET ratio, dexamethasone-stimulated, 18 h; series mostly up to 58.5 µM
How it was run: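 GR-bla HeLa cells carrying a GRE-driven beta-lactamase reporter received compound after 4 h plating, then dexamethasone (5 nM final). After 18 h at 37C, the FRET substrate was loaded for 2 h at room temperature and fluorescence read.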

[10] = target: Glucocorticoid receptor (Homo sapiens) (UniProt P04150); assay: qHTS assay to identify small molecule agonists of the glucocorticoid receptor (GR) signaling pathway (AID 720691; active = well fitted activation curve with a large enough effect in the signal ratio in the repeat runs, not every such curve was filed as active; the % refers to the signal ratio); settings: GR-bla HeLa, beta-lactamase reporter ratio, 18 h; activation: at 62.4 µM (top of the series) unless noted
How it was run: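 GR-bla HeLa cells carrying a GRE-driven beta-lactamase reporter, exposed to compounds for 18 h at 37 C. Reporter activation read as fluorescence after 2 h with LiveBLAzer B/G FRET substrate at room temperature.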

Measured: Potency

Sequence of Glucocorticoid receptor (Homo sapiens) (P04150 whole entry, looked up): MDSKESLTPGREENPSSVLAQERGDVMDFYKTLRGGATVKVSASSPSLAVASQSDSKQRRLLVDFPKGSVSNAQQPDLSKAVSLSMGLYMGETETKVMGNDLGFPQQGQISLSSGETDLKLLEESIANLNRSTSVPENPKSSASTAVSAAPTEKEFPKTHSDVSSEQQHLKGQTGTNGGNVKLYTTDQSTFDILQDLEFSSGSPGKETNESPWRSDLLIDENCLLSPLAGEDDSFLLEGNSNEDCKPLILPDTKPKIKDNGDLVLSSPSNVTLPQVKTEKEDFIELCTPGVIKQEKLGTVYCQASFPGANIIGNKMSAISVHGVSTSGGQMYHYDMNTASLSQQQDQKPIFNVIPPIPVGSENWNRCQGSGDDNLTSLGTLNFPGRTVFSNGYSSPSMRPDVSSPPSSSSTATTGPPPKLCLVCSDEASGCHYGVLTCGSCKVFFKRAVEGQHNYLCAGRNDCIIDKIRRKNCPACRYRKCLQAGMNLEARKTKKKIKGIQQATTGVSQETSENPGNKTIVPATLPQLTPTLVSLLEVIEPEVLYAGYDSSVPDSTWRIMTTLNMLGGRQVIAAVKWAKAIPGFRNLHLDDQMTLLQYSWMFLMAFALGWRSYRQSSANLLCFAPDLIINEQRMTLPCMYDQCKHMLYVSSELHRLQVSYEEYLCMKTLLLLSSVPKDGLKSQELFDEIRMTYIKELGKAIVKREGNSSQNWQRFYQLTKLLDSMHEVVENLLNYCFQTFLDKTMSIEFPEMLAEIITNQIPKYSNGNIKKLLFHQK

Oc1ccc2ccccc2c1
not listed: [10]
inactive: all other assays above

CC(C)Cc1ccccc1
not listed: [10]
inactive: all other assays above

C=C(C)C(=O)OCCCCCCCCCCCC
not listed: [10]
inactive: all other assays above

Cc1cc(=O)[nH]c(C(C)C)n1
not listed: [10]
inactive: all other assays above

OCC1CCCO1 (stereo not drawn)
not listed: [10]
inactive: all other assays above

C=C(C)C(=O)OCCCCCC
not listed: [10]
inactive: all other assays above

CCC(=O)O
not listed: [10]
inactive: all other assays above

CC1=C(CC(=O)O)c2cc(F)ccc2/C1=C\c1ccc(S(C)=O)cc1 (stereo not drawn)
inactive: all assays above
